Experimental data as given in PubChem BioAssay (NCATS).
Several values for one entry are separate records, joined by “and”; a condition that tells them apart may be missing. Equal values may be shown once. Records with an inconclusive call do not appear. Entries that show only a call come without a potency. Activity calls are given as the source filed them. Unless noted, the call rests on the fitted dose curve; in most records, active means well fitted curve in the direction sought with a large enough effect; inconclusive means small, poorly fitted or top-dose-only effect, or another doubt; inactive means no such curve, though single readings can be large; an effect the other way counts as inactive or inconclusive.

Experiments:
[1] = Cell Viability - N2a (AID 540); conditions: N2a mouse neuroblastoma cell viability; activity change, negative = cytotoxicity: at 92.2 µM (top of the series); further: nearly all actives have a fitted effect of over 45% in size
In short: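 CellTiter-Glo ATP luminescence, read 20 min after reagent at room temperature, reported viability following 40 h compound treatment at 37 °C. N2a mouse neuroblastoma cells seeded 1500/well; Hill equation gave AC50.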

[2] = Cellular Toxicity (caspase-3) Jurkat (AID 655); conditions: Jurkat caspase-3 activation, luminescence, DMSO = 0%, tamoxifen = 100%; at 92.2 µM (top of the series);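 further: cells exposed to compound for 16 h at 37 °C before reading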
In short: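 qHTS in human Jurkat T-cell leukemia line: 16 hr compound treatment at 37 °C, caspase-3/7 activity measured by Caspase-Glo luminescence. AC50 derived from Hill equation.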

[3] = Cellular Toxicity (caspase-3) SHSY5Y (AID 657)
In short: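 Readout: caspase-cleaved peptide-aminoluciferin substrate driving luciferase light in SH-SY5Y neuroblastoma cells after 16 h treatment. Response normalized to DMSO and 10 uM staurosporine controls.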

[4] = Cellular Toxicity (caspase-3) H-4-II-E (AID 663); conditions: Potency: caspase-3 activation;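 further: cells exposed to compound for 16 hr before readout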
In short: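 Caspase 3/7 activation measured by luminescent aminoluciferin substrate cleavage after 16 hr compound treatment of H-4-II-E cells in complete medium. Increase normalized between DMSO (basal) and 100 uM tamoxifen (100%); Hill-equation AC50 from concentration-response.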

[5] = Cell Viability - LYMP2-001 (AID 921); further: nearly all actives have a fitted effect of over 70% in size
In short: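 A lymphoblastoid cell line of human origin was treated with library compounds across a concentration series for 24 hours, and viable cell number was estimated from ATP-driven luciferase light output. Hill modeling gave AC50.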

[6] = MultiTox-Fluor Cytotoxicity Assay - LYMP1-001 - Dead Cells (AID 946)
In short: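 AC50 from Hill fit of concentration-response; data normalized to DMSO (basal) and 15 uM tetraoctylammonium bromide (100%). LYMP1-001 lymphoblastoid cells, 2500/well, 16 hr compound at 37 C; dead-cell protease fluorescence, Ex/Em 485/520.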

[7] = MultiTox-Fluor Cytotoxicity Assay - LYMP1-001 - Live Cells (AID 947)
[8] = MultiTox-Fluor Cytotoxicity Assay - LYMP1-002 - Live Cells (AID 955)
In short: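 After 16 h compound exposure at 37 C, live LYMP1-002 lymphoblastoid cells (2500/well) were quantified by cleavage of cell-permeant GF-AFC substrate, read at 405/510 nm after 60 min. Concentration-response fitted with Hill equation for AC50.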

[9] = MultiTox-Fluor Cytotoxicity Assay - LYMP1-003 - Dead Cells (AID 961); further: nearly all actives have a fitted effect of over 70% in size
In short: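 Human lymphoblastoid LYMP1-003 cells (2500/well) were treated with compounds for 16 hr at 37 C in complete medium. Dead-cell protease release was read by bis-AAF-R110 fluorescence (Ex/Em 485/520). AC50 came from Hill fits, normalized to DMSO and 15 uM tetraoctylammonium bromide.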

[10] = Cell Viability - LYMP1-003 - Assay at 24 hr (AID 963)
In short: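 Concentration-response qHTS: ATP loss measured by CellTiter-Glo luminescence after 24 h compound exposure at 37 C. Cells were LYMP1-003 human lymphoblastoid, 2500 per well. AC50 derived via standard Hill equation modeling.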

[11] = Cell Viability - LYMP2-005 (AID 967)
In short: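 Luciferase-based ATP quantitation served as the viability measure in human lymphoblastoid LYMP2-005 cells exposed to test compounds for 24 h at 37 C in complete culture medium. Potency (AC50) was obtained by fitting concentration-response curves with the Hill equation.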

[12] = Cell Viability - LYMP2-015 (AID 971); further: nearly all actives have a fitted effect of over 55% in size
In short: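 Cytotoxicity readout: decrease in intracellular ATP (CellTiter-Glo luminescence) in 2500 LYMP2-015 lymphoblastoid cells/well after 24 h compound exposure at 37 C. Concentration-response data fitted with the standard Hill equation to give AC50.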

[13] = Cell Viability - LYMP2-002 (AID 977)
In short: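 Human lymphoblastoid cells (2500/well) in complete medium were preincubated 5 hr at 37 C, then exposed to compounds for 24 hr at 37 C. Intracellular ATP was read by CellTiter-Glo luminescence; AC50 came from Hill-equation concentration-response fits.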

[14] = Cell Viability - LYMP2-016 (AID 984); further: nearly all actives have a fitted effect of over 55% in size
In short: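 Concentration-dependent ATP depletion measured in LYMP2-016 lymphoblastoid cells, 24 h, 37 C; luciferase-based luminescent detection; Hill-equation AC50.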

[15] = qHTS assay for small molecule antagonists of retinoid X receptor alpha signaling (AID 588546); conditions: HEK293T RXRa-UAS-bla, beta-lactamase ratio, antagonist mode; measured here: W530 green channel, cytotoxicity proxy;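 further: cells stimulated with 9-cis-retinoic acid as agonist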
In short: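 Beta-lactamase reporter inhibition, read as CCF4 fluorescence ratio (ex 405, em 460/530 nm) after 2 h at RT. HEK293T UAS-bla cells, 2500/well, were stimulated with 9-cis-RA at 500 or 100 nM final alongside test compound for 18 h at 37 C.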

[16] = target: Tumor necrosis factor (Homo sapiens) (UniProt P01375); assay: qHTS assay to identify small molecules that stimulate Tumor Necrosis Factor-alpha (TNF-alpha) secretion (AID 651757; active means well fitted curve in the direction sought with a large enough effect in the signal ratio; the % refers to the signal ratio)
Tumor necrosis factor (Homo sapiens), sequence (P01375 whole entry, looked up): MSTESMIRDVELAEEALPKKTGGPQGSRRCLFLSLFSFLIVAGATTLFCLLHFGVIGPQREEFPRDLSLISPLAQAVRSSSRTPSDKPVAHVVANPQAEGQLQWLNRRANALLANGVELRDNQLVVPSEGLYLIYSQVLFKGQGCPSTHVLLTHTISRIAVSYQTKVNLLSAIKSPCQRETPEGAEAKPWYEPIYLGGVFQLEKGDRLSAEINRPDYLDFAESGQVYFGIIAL
In short: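 Secreted TNF-alpha quantified by TR-FRET sandwich of two labeled anti-TNF-alpha antibodies, incubated 3 hr at room temperature. Preceded by 17 hr, 37 C compound treatment of THP-1 cells at 3000 cells/well.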

[17] = qHTS assay for environmental chemicals that activate the Aryl hydrocarbon Receptor (AhR) signaling pathway (AID 651777); conditions: 1A2-DRE human hepatoma cells, luciferase, 24 h; activation: stronger effect = higher value; further: nearly all actives have a fitted effect of over 15% in size
In short: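 Human hepatoma 1A2-DRE cells stably carrying a DRE/CYP1A2 promoter–luciferase reporter, 1,200 cells/well, exposed to compound 24 hr at 37 C. Luciferase read by One-Glo luminescence after 30 min at room temperature; increased signal marks AhR activation.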

[18] = qHTS assay for small molecule antagonists of the retinoid-related orphan receptor gamma (ROR-gamma) signaling pathway - cell viability counter screen (AID 720652; active means well fitted curve in the direction sought with a large enough effect in the repeat runs; an effect the other way counts as inactive or inconclusive;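 further: CHO reporter cells with doxycycline-induced ROR-gamma expression; compound exposure lasted 16 hr before ATP read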)
In short: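 Cytotoxicity counter screen: intracellular ATP (CellTiter-Glo luminescence) measured in the doxycycline-induced CHO RORE-luciferase reporter line after 16 hr compound exposure at 37 C, 5% CO2.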

[19] = qHTS assay for cell viability of HEK293 cells (AID 743288); conditions: ATP luminescence (CellTiter-Glo), 18 h; max response: stronger effect = lower value; further: nearly all actives have a fitted effect of over 50% in size
In short: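 HEK293, 18 h, 37 C, ATP luminescence. Cells at 2,000/well were allowed at least 5 h to settle before dosing; CellTiter-Glo developed 30 min at RT.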

[20] = qHTS assay for cell viability of the p53RE-bla HCT-116 cell line (AID 743292); further: nearly all actives have a fitted effect of over 55% in size
In short: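 CellSensor p53RE-bla HCT-116 cells (4,000/well) pre-incubated 5 h at 37 C, then exposed to compounds in DMSO for 16 h at 37 C. Viability read as ATP content by CellTiter-Glo luminescence after 30 min at room temperature.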

Structure (SMILES) | activity change, negative = cytotoxicity [1] | caspase-3 activation [2] | outcome [3] | Potency [4] | Potency [5] | Potency [6] | Potency [7] | Potency [8] | Potency [9] | Potency [10] | Potency [11] | Potency [12] | Potency [13] | Potency [14] | max response [15] | outcome [16] | activation [17] | Potency [18] | max response [19] | Potency [20]
ClCCCl | 3.03% (inactive) | 2.03% (inactive) | inactive | inactive | inactive | inactive | inactive | inactive | inactive | inactive | inactive | inactive | inactive | inactive | -8.92% and -8.87% and -8.24% | inactive | 0.113% (inactive) and 1.25% (inactive) and 1.3% (inactive) | inactive | -0.0928% (inactive) and -7.5% (inactive) and -2.25% (inactive) | inactive
C/C=C\c1ccc(OC)cc1 | -0.381% (inactive) | -0.717% (inactive) | inactive | inactive | inactive | inactive | inactive | inactive | inactive | inactive | inactive | inactive | inactive | inactive | 1.79% | inactive | -0.657% (inactive) | inactive | 8.66% (inactive) | inactive
Cc1ccccc1C | -22.6% (inactive) and -8.22% (inactive) | 3.87% (inactive) and 7.19% (inactive) | inactive | inactive | inactive | inactive | inactive | inactive | inactive | inactive | inactive | inactive | inactive | inactive | -1.73% and -2.63% | inactive | 1.3% (inactive) and -0.327% (inactive) | inactive | -12.4% (inactive) and -5.18% (inactive) | inactive
Cc1cccc([N+](=O)[O-])c1C | -2.02% (inactive) | 0.0783% (inactive) | inactive | inactive | inactive | inactive | inactive | inactive | inactive | inactive | inactive | inactive | inactive | inactive | -3.46% and -5.25% | inactive | 0.368% (inactive) and -0.256% (inactive) | inactive | -3.29% (inactive) and 4.27% (inactive) | inactive
COC(=O)CCCCC(=O)OC | 4.03% (inactive) | 2.55% (inactive) | inactive | inactive | inactive | inactive | inactive | inactive | inactive | inactive | inactive | inactive | inactive | inactive | -7.1% and -4.41% and 10.6% | inactive | 3.11% (inactive) and -1.77% (inactive) and 1.4% (inactive) | inactive | -0.912% (inactive) and -4.94% (inactive) and -1.91% (inactive) | inactive
O=C(O)CC(C(=O)O)C(CC(=O)O)C(=O)O (centres undefined) | -8.87% (inactive) | -0.624% (inactive) | inactive | inactive | inactive | inactive | inactive | inactive | inactive | inactive | inactive | inactive | inactive | inactive | 3.1% and -5.42% | inactive | -0.527% (inactive) and 0.126% (inactive) | inactive | -0.385% (inactive) and -19.1% (inactive) | inactive
COCC(=O)O | 3.33% (inactive) | 0.941% (inactive) | inactive | inactive | inactive | inactive | inactive | inactive | inactive | inactive | inactive | inactive | inactive | inactive | 10.5% and -3.07% | inactive | -1.91% (inactive) and 0.0528% (inactive) | inactive | -1.06% (inactive) and 2.91% (inactive) | inactive
C=Cc1ccccc1Cl | 1.46% (inactive) | -1.24% (inactive) | inactive | inactive | inactive | inactive | inactive | inactive | inactive | inactive | inactive | inactive | inactive | inactive | -3.63% | inactive | -0.0962% (inactive) | inactive | 6.21% (inactive) | inactive
CN(C)C=O | -9.63% (inactive) and 3.24% (inactive) | 2.75% (inactive) and 2.81% (inactive) | inactive | inactive | inactive | inactive |  | inactive | inactive | inactive | inactive | inactive | inactive | inactive | 4.64% and -5.61% | inactive | 0.683% (inactive) and 0.177% (inactive) and 0.0089% (inactive) | inactive | -10.8% (inactive) and 1.33% (inactive) and 0.809% (inactive) | inactive
Nc1ccc(Cl)cc1Cl | 7.32% (inactive) | 0.852% (inactive) | inactive | inactive | inactive | inactive | inactive | inactive | inactive | inactive | inactive | inactive | inactive | inactive | 2.24% and -0.667% | inactive | -1.04% (inactive) and 0.693% (inactive) | inactive | 1.15% (inactive) and -5.99% (inactive) | inactive
